# TbPYK inhibitor = qHTS of Trypanosoma Brucei Inhibitors | pyruvate kinase (Trypanosoma brucei), Q57TT1 | TbPYK enzyme, Kinase-Glo Plus ATP luminescence, 45 min | Potency, µM (doses to about 76.8 µM), actives largely listed as inhibitors | 410,000 compounds, 0.12% hits; further: nearly all actives have a fitted effect of over 50% in size
#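 ADP (130 uM final) triggers the TbPYK reaction after compound addition; incubation is 45 min at room temperature. Kinase-Glo Plus is then added and luminescence imaged. Normalized data are fitted to concentration-effect curves.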
# LmPK inh = qHTS Assay for Inhibitors of Leishmania Mexicana Pyruvate Kinase (LmPK); Q27686; purified LmPK, Kinase-Glo ATP luminescence, 1 h; Potency, µM (highest dose often 57.5 µM), usual class: inhibitors; 290,000 compounds, 0.37% hits
# Target sequence (Q27686 whole entry, looked up): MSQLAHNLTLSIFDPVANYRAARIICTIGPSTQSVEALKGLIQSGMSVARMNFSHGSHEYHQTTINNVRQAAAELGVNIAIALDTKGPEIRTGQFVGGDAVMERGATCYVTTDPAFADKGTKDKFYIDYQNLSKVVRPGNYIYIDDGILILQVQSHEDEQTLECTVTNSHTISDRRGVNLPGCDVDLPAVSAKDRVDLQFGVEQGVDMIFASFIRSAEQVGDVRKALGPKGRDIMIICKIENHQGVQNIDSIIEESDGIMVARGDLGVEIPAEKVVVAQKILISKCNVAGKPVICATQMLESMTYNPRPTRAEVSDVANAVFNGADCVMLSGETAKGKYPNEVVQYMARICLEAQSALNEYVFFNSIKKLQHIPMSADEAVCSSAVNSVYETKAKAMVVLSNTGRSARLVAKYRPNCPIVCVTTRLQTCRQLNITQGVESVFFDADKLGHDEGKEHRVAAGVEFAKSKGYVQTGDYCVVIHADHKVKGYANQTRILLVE
#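 ATP generated from ADP (0.1 mM) and PEP (0.5 mM) by 0.1 nM LmPK over 1 h at room temperature (pH 7.2 imidazole buffer) was detected by coupled luciferase luminescence. Values were normalized to uninhibited and no-enzyme wells.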
# SARS PLpro yeast = qHTS of Yeast-based Assay for SARS-CoV PLP | 330,000 compounds, 0.19% hits | Potency, µM (doses to about 32.9 µM), hits mostly activators | AID 485353, 2010 | S. cerevisiae expressing SARS-CoV PLpro, growth rescue; calls by dose curve; further: nearly all actives have a fitted effect of over 55% in size
# NS1 function inh = qHTS Assay for Inhibitors of Influenza NS1 Protein Function; Potency, µM (top dose mostly 46.1 µM); 270,000 compounds, 0.4% hits; AID 2326, 2010; calls by dose curve; further: actives are rising curves; nearly all actives have a fitted effect of over 50% in size
#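 Growth recovery, yeast-based: influenza A NS1 expressed in S. cerevisiae causes slow growth, and suppressors are detected by OD600. The parent strain without NS1 is used as positive control.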
# RE007 growth inh = qHTS Assay for Inhibitors of the HIV-1 protein Vpr. S. pombe RE007 Vpr strain, BacTiter-Glo ATP luminescence, 24 h. Potency, µM (highest dose often 92.2 µM), hits mostly inhibitors. 360,000 compounds, 0.21% hits. AID 651644, 2012; active means well fitted falling curve with a large enough effect; inconclusive means small, poorly fitted or top-dose-only effect; inactive means no such curve, though single readings can be large or run the other way; further: nearly all actives have a fitted effect of over 50% in size
#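 Fission yeast strain RE007, carrying one chromosomally integrated HIV-1 vpr copy, was seeded at OD 0.01 in PMG+AL medium with 23 nL pinned compound. After 24 h at 30 °C and 99% humidity, viability was read by BacTiter-Glo luminescence.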
# Sm TGR block = qHTS Assay for the Inhibitors of Schistosoma Mansoni Peroxiredoxins; Schistosoma mansoni thioredoxin glutathione reductase (TGR), Q962Y6; purified TGR, DTNB reduction, TNB absorbance 405 nm; Potency, µM (top dose mostly 114 µM), most hits filed as inhibitors; 360,000 compounds, 3% hits; further: nearly all actives have a fitted effect of over 60% in size
#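 TGR 20 nM + NADPH 100 uM (dispensed conc.), cpd preinc 15 min RT; start with NADPH (500 uM addition) then DTNB (15 mM addition). Kinetic TNB absorbance, 405 nm filter. Four-parameter Hill fit across titration.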
# A number is an active result; 0 = inactive; ? = inconclusive; - = no result shown; [ ] = dose if it differs, or a comment. An excerpt weighted towards active compounds, which were near 3.3% of everything screened. Unless noted, the call rests on the fitted dose curve; in most records, active means well fitted curve in the direction sought with a large enough effect; inconclusive means small, poorly fitted or top-dose-only effect, or another doubt; inactive means no such curve, though single readings can be large; an effect the other way counts as inactive or inconclusive.
SMILES,TbPYK inhibitor,LmPK inh,SARS PLpro yeast,NS1 function inh,RE007 growth inh,Sm TGR block
CN(Cc1ccc(Cl)cc1)C(=O)CCl,0,0,0,-,0,1.8µM
N=c1c2c(-c3ccccc3)c(-c3ccccc3)n(Cc3ccco3)c2ncn1CCCO,0,0,0,0,0,28µM
COc1ccc(-n2nnnc2S(=O)(=O)Cc2ccc(C(=O)O)cc2)cc1,0,0,0,0,0,12.6µM
CCOc1ccc(/C=C/c2nc(C#N)c(N3CCC(C)CC3)o2)cc1,0,-,-,-,-,0
CCN1CCN(C(c2ccc(F)cc2)c2sc3nc(-c4ccco4)nn3c2O)CC1 (stereo not drawn),0,-,-,-,-,0
CC(=O)Nc1cccc(NC(=O)CCn2c(=O)sc3ccccc32)c1,0,0,0,0,0,0
COC(=O)C1=C(C(=O)OC)[C@@H]2Nc3ccccc3[C@@]23C[C@@H](C(=O)OC)N(S(=O)(=O)c2cccs2)C3=N1,-,0[11.5 µM],-,-,-,-
CCC(C)NC(=O)CSc1nc2cc3c(cc2c(=O)n1CCCCCC(=O)NCc1ccc2c(c1)OCO2)OCO3 (stereo not drawn),0,-,-,-,-,0
Cc1ccc(/C=C/C(=O)N2CC(=O)Nc3ccccc32)o1,?,0,0,0,0,8.9µM
O=C(CNC(=O)c1ccccc1Cl)N/N=C/C=C/c1ccccc1,0,0,0,0,0,0
O=C(CSc1c2c(nc3ccccc13)CCC2)Nc1ccc(F)cc1F,0,-,-,-,-,0
CCc1nnc(NC(=O)c2ccc(S(=O)(=O)N3CCc4ccccc4C3)cc2)s1,0,0,0,0,0,0
Cc1cc(NC(=O)CSc2nc(Cc3ccccc3)c(C)[nH]2)no1,0,0,0,0,0,35µM
Cc1ccc(C(=O)CCNc2cccc(Br)c2)o1,0,0,0,0,?,56.2µM
O=C(O)CCc1ccc(-c2ccc(Br)cc2)n1NC(=O)c1ccc([N+](=O)[O-])cc1,0,0,0,0,0,45µM
c1ccc2c(CCC3CCNCC3)c[nH]c2c1,0,-,-,-,-,-
COc1ccccc1C(=O)Nc1nnc(SCc2cc(=O)n3ccc(C)cc3n2)s1,0,-,-,-,-,0
O=C(O)CCc1ccc(-c2ccc(F)cc2)n1NC(=O)c1ccco1,0,0,0,0,0,40µM
O=S(=O)(c1ccccc1)N1CCC[C@@]2(CCN(c3ccncc3)C2)C1,0,-,-,-,-,-
Cc1ccc(C(=O)n2nc(-c3ccco3)nc2NCc2cccs2)cc1,0,-,-,-,-,0
O=C(CCCCCn1c(=O)c2sccc2n(CC(=O)Nc2cc(C(F)(F)F)ccc2Cl)c1=O)NCc1ccccc1Cl,0,-,-,-,-,0
CC(=O)Nc1ccc(-n2cc(-c3ccccc3)[nH]c2=S)cc1,3.16µM,?,0,-,0,0
COc1cc(NC(=O)NC(C)c2c(-n3cccc3)sc3c2CCN(C)C3)cc(OC)c1 (stereo not drawn),0,-,-,-,-,0
NC1CCc2cc(O)c(O)cc2C1 (stereo not drawn),?,-,0,0,0,45µM
CCCCS(=O)(=O)c1oc(-c2ccc(F)cc2)nc1S(=O)(=O)c1ccccc1,0,-,-,-,-,0
SMILES,TbPYK inhibitor,LmPK inh,SARS PLpro yeast,NS1 function inh,RE007 growth inh,Sm TGR block
C[N+](C)(N)Cc1nc(-c2ccc(Cl)cc2)no1,-,-,-,0,-,-
Cc1ccc(NC(=O)CCc2ccc(C)o2)c(C)c1,0,0,0,0,0,0
CCCN(CCC)C(=O)CC(c1ccc(F)cc1)c1ccco1 (stereo not drawn),0,0,0,0,0,11µM
Cc1ccc2ncccc2c1NC(=S)NC(=O)c1ccccc1,0,0,0,-,0,20µM
CCOC(=O)c1ccc(NC(=O)C2CCN(S(=O)(=O)Cc3ccccc3)CC2)cc1,0,-,-,-,-,0
CNC(=S)NCc1ccc(Cl)cc1,0,-,-,-,0,-
COc1cccc(C(=O)NC(=S)Nc2ccc(N3CCCC3)cc2)c1,0,0,0,0,0,?
CC(C)(C)c1ccc(/C([O-])=C(/C(=S)NCc2ccco2)[n+]2ccccc2)cc1,-,0,0,0,-,56µM
CC(=O)c1c(C)c(C)c2n1CCn1c(C)ccc1-2,0,0,0,0,0,12.6µM
CC(Oc1ccccc1)C(=O)N1CCC2(CC1)Oc1ccc(F)cc1C(=O)C21CC(c2ccccc2)=NO1 (stereo not drawn),0,-,-,-,0,-
COc1cc(/C=C(/C(=O)c2cccs2)c2nc3ccccc3[nH]2)cc(OC)c1O,0,0,0,0,0,35.5µM
O=C(O)c1nnsc1-c1ccc(-c2snnc2C(=O)O)cc1,-,-,-,0,-,-
O=C(c1ccc(Cl)cc1)C(CN1CCCCC1)c1ccccc1 (stereo not drawn),0,0,0,0,?,6.31µM
CCC1=[N+](C)CCn2c(C)ccc21,0,0,0,0,0,0
COc1ccc(NC(=O)N/C=C/c2ccco2)cc1,0,0,0,-,0,14µM
Cc1ccc(NC(=O)Nc2cccnc2)cc1Cl,0,0,0,0,0,0
O=C1S/C(=C\c2ccc(N3CCOCC3)o2)C(=O)N1Cc1ccc(F)cc1,?,0,0,0,?,5µM
CCOc1ccc(C(C)=O)cc1COC(=O)C1=COCCO1,0,0,0,0,0,28µM
CCC(C)NC(=O)CCc1c(C)nc2cc(-c3ccc(OC)cc3OC)nn2c1C (stereo not drawn),0,-,-,-,-,0
COc1ccc(S(=O)(=O)N2CCC(N3CCN(Cc4ccccc4)C(=O)C3=O)CC2)cc1,0,-,-,-,-,0
COc1ccc(NC(=O)c2c(NCc3ccc(OC)c(OC)c3OC)sc3c2CCC3)c(OC)c1,?,-,-,-,-,40µM
Cc1[nH]c2ccc(Cl)cc2c(=O)c1CN1CCCC1,0,0,0,0,0,28µM
C=Cc1ccc(Cn2c(=O)n(-c3ccc(C)cc3)c(=O)c3c2c2cc(OC)ccc2n3C)cc1,0,-,-,-,-,0
O=[N+]([O-])c1ccc(S(=O)(=O)Nc2ccc(-c3ccccc3)cc2)cc1,0,-,-,-,35µM,-
Oc1cc2c(cc1O)[C@H]1c3ccccc3CNC1CC2 (stereo partly drawn),-,-,-,0,-,-
CC(=O)Nc1ccc(N2C(=O)CC(N3CC(C)OC(C)C3)C2=O)cc1 (stereo not drawn),0,0,0,0,0,22.4µM
c1ccc(Cc2nnc3n2CCCCC3)cc1,?,0,0,0,0,0
O=C(CCn1c(=O)c2cccn2c2ccc(F)cc21)NCCc1ccccc1Cl,0,-,-,-,-,0
CCN(CC)Cc1cc(O)c(CN(CC)CC)cc1O,10µM,0,0,0,0,3.2µM

# Bioassay records from PubChem.
